Source: PubChem BioAssay (National Center for Advancing Translational Sciences (NCATS))
A selection: hits, their analogues and other compounds. The true share with any hit is near 19%.
Pf growth 48h = Primary qHTS for delayed death inhibitors of the malarial parasite plastid, 48 hour incubation; P. falciparum luciferase growth in erythrocytes, 48 h; Potency, µM (titrated, usually from 28.7 µM), for inactives: top-dose activity change, negative = inhibition, actives largely listed as inhibitors; 310,000 compounds, 5.9% hits; AID 504832, 2011; note: potency is the fitted concentration of half-maximal effect; % is set by controls: 0 for no effect and ±100 for the full control effect
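Luciferase-expressing P. falciparum in infected erythrocytes (2% hematocrit, 0.1% parasitemia final) in RPMI 1640/0.5% Albumax were exposed to compound for 48 hours at 37 C, 5% CO2; growth read as luminescence.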
Shiga toxin inh = A qHTS for Small Molecule Inhibitors of Shiga Toxin; Vero cells, Shiga toxin protein synthesis inhibition reporter; inhibition, % at 38.7 µM; 290,000 compounds, 9.2% hits; in the data active = inhibition mostly above about 28%, no sharp cut-off; inactive = mostly below about 43%; note: 0% is about no effect
Pf growth 96h = Primary qHTS for delayed death inhibitors of the malarial parasite plastid, 96 hour incubation | Potency, µM (titrated, usually from 28.7 µM), for inactives: top-dose activity change, negative = inhibition, most hits filed as inhibitors | 320,000 compounds, 6.9% hits | AID 504834, 2011 | P. falciparum luciferase reporter growth, 96 h; note: potency is the fitted concentration of half-maximal effect; % is set by controls: 0 for no effect and ±100 for the full control effect
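P. falciparum expressing integrated firefly luciferase grown in erythrocytes (2% hematocrit, 0.05% parasitemia final) with compounds for 96 hours at 37 C, 5% CO2. Growth inhibition read as loss of luminescence after adding luciferase detection reagent.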
Cycloheximide cs = Cycloheximide Counterscreen for Small Molecule Inhibitors of Shiga Toxin; max response, %; cell reporter, cycloheximide protein synthesis inhibition counterscreen; 300,000 compounds, 12% hits; AID 2314, 2010; in the data active = max response mostly above about 13%, no sharp cut-off; inactive = mostly below about 14%; note: read at 38.3 µM for the half of the compounds with a filed dose; 0% is about no effect
MARV entry inh = qHTS for inhibitors of binding or entry into cells for Marburg Virus; Marburg virus pseudotyped entry inhibition, cell reporter; Potency, µM (doses to about 37.8 µM), inactives show top-dose activity change, negative = inhibition, hits mostly inhibitors; 300,000 compounds, 1.8% hits; AID 540276, 2011; calls by dose curve; tested in HEK293 cells; note: potency is the fitted concentration of half-maximal effect; % is set by controls: 0 for no effect and ±100 for the full control effect
LASV entry inh = qHTS for Inhibitors of binding or entry into cells for Lassa Virus; Lassa virus pseudotype entry inhibition, cell reporter; Potency, µM (titrated, usually from 37.9 µM), inactives show top-dose activity change, negative = inhibition, usual class: inhibitors; 300,000 compounds, 1.2% hits; calls by dose curve; tested in HEK293 cells; note: potency is the fitted concentration of half-maximal effect; % is set by controls: 0 for no effect and ±100 for the full control effect; nearly all actives have a fitted effect of over 50% in size
* marks the source's active call; other numbers are inactive results; i = inactive; ? = inconclusive; · = no result shown; + = active, no number; [ ] = remark or other dose. Unless noted, calls come from the whole dose curve; as a rule, active = well fitted inhibition curve with a large enough effect; inconclusive = small, poorly fitted or top-dose-only effect, or another doubt; inactive = no such curve, though single readings can be large or run the other way.

SMILES	Pf growth 48h	Shiga toxin inh	Pf growth 96h	Cycloheximide cs	MARV entry inh	LASV entry inh
CCOc1ccccc1-c1cc(C(=O)N/N=C/c2ccc3c(c2)OCO3)c2ccccc2n1	2.3µM*	35	·	-3	?	?
COc1ccc(CN2CCCCCC2)c(C)c1C	6%	12	-2%	-2	?	-19%
Cc1ccc(/C=N/NC(=O)Nc2ccccc2)o1	199%	100*	?	54*	?	?
CC1CCc2c(N3CCC(O)CC3)c(F)cc3c(=O)c(C(=O)O)cn1c23 (stereo unspecified)	15µM*	·	6µM*	·	·	·
NC(Cc1ccc2nsnc2c1)C(=O)O (stereo unspecified)	·	·	·	·	7%	5%
Clc1ccc(-c2cn3c(n2)SCC3)cc1	i	162*	?	38*	-9%[46.1 µM]	12%
Cc1ccc(NC(=O)C2CCC(CNS(=O)(=O)c3cccc4nsnc34)CC2)c(C)c1 (stereo unspecified)	·	·	·	·	-3%[46.1 µM]	-14%[46.1 µM]
O=C(CCN1C(=O)S/C(=C\c2ccccc2)C1=O)NC1CCS(=O)(=O)C1 (stereo unspecified)	-7%	-3	12µM*	-7	·	·
CCNC(=O)NC(=O)COC(=O)c1ccccc1SCC(=O)NC(=O)NCC	13%	68	?	63*	14µM*	?
Cc1ccc(N(CC(=O)NCc2ccccn2)S(=O)(=O)c2ccccc2)cc1Cl	-11%	-12	0%	2	-18%	?
O=C(O)c1ccc(CSCc2ccccc2Cl)o1	15%	-6	27%	-2	·	·
COc1ccc(-c2nc(C#N)c(N3CCCCC3)o2)cc1	19%	-2	21%	2	17%	-3%
Cc1cccc(C(C)C)c1NS(=O)(=O)c1cn(C)nc1C	?	-7	-1%	-3	-7%[46.1 µM]	28%[46.1 µM]
Cc1nnc(SCC(=O)NC(C)(C)C)n1NCc1ccc(Cl)cc1	-12%	-11	-1%	-4	-1%[46.1 µM]	-2%
CCCC[N+]12CCC(CC1)C(Cc1ccccc1)C2 (stereo unspecified)	?	1	?	-2	19%[46.1 µM]	13%
O=C(N/N=C/c1sc(N2CCOCC2)nc1-c1ccccc1)c1ccccc1Cl	10µM*	11	?	2	9%[46.1 µM]	?
Cc1ccc(Nc2nc(-c3sc(NC(=O)c4ccco4)nc3C)cs2)cc1	9.3µM*	36	?	20*	·	·
CCN(CC)c1ccc(N2C(=O)/C(=C\c3cccs3)SC2=S)cc1	10%	-11	·	-4	?	3%
CCCCCN(C(=O)COC(=O)CSc1ccc([N+](=O)[O-])cc1)c1c(N)n(CCCC)c(=O)[nH]c1=O	9%	·	3%	·	-4%[46.1 µM]	-6%
COC(=O)c1ccccc1OCc1cccc(C)n1	8%	-13	16%	-2	28%[46.1 µM]	2%
N/C(=N\OC(=O)COc1ccc(Br)cc1Cl)c1ccncc1	305%	121*	4%	88*	?	?
Cc1cc(=O)n2ccsc2n1	18%	-10	13µM*	-1	0%	-10%
O=C(Nc1nccs1)C1CC(=O)N(CCc2ccc(F)cc2)C1 (stereo unspecified)	3%	-7	12%	-6	-12%[46.1 µM]	26%[46.1 µM]
COc1ccc(Nc2nc(N)nc(CCl)n2)cc1	-31%	78*	-87%	67*	·	·
COc1ccc(NC(=O)COc2nsnc2N2CCOCC2)cc1	6%	-4	4%	4	1%	9%
SMILES	Pf growth 48h	Shiga toxin inh	Pf growth 96h	Cycloheximide cs	MARV entry inh	LASV entry inh
N#CC1=C2C=Cc3ccccc3N2CCCC1=O	85%	45*	4%[5.75 µM]	33*	?	0%
Cc1ccc2c(c1)c1c(n2CC(O)CN2CCCCC2C)CCCC1 (stereo unspecified)	?	3	-24%	-2	·	·
C/C(=N\NC(=O)C(c1ccncc1)N1CCOCC1)c1ccc(Br)cc1 (stereo unspecified)	13%	10	2%	0	0%	-11%
CS(=O)(=O)c1ccc2nc(NC(=O)c3cc4ccccc4o3)sc2c1	·	-6	-33%	-1	?	-11%
CCOC(=O)c1ccc(N(CC(=O)NC2CCCC2)C(=O)CNC(=O)c2ccco2)cc1	9.3µM*	-11	7%	-2	1%	7%
O=c1c2c(nc3c(-c4ccc(Cl)cc4)c[nH]n13)CCCC2	4.7µM*	4	5%	1	?	10µM*
Cc1ccc(CNc2ccc(N3CCOCC3)cc2)s1	275%	93*	11%	48*	-4%	?
C=CCN1C(=O)S/C(=C/c2ccsc2)C1=O	47%	62*	36%	37*	10%	3%
Cc1ccccc1/C=N/NC(=O)c1cccnc1	33%	23	-27%	9.1*	·	·
CC(C)c1ccc(/C=N/N2CCN(c3ccccn3)CC2)cc1	44%	43*	17%	21*	?	5%[46.1 µM]
O=C(Nc1ccccn1)C1CCN(C(=O)Nc2ccccc2)CC1	11%	·	5%	·	-12%	15%
CCOC(=O)c1c(C)[nH]c2c1cc(O)c1ccccc12	0.15µM*	65*	?	34*	?	12%
O=C(COC(=O)C1CCC1)c1c[nH]c2ccccc12	-6%	·	-14%	·	7%[46.1 µM]	0%
CCOc1ccc2nc(SCC(=O)c3ccccc3)sc2c1	·	91*	39%	43*	?	-29%
Cc1ccc(-c2nc3ccccc3s2)cc1NC(=S)NC(=O)/C=C/c1ccco1	130%	63*	165%	29*	?	?
Cc1ccc(-c2nnc(OCc3nc4ccccc4n3C)c3ccccc23)cc1	·	·	·	·	4%[46.1 µM]	11%
Cc1ccnc(NC(=O)c2cccc(NC(=O)c3ccccc3C)c2)c1	18%	13	8%	12	·	·
CCOc1cc(N)c(Cl)cc1C(=O)NCC1CN(Cc2ccc(F)cc2)CCO1 (stereo unspecified)	7.6µM*	-2	6µM*	-4	·	·
COc1ccc(C2CC3(CC(C)(C)NC(SC)=N3)Oc3cc(O)cc(C)c32)cc1 (stereo unspecified)	?	-11	0%	-6	10µM*	18µM*
CCn1c(Cc2ccccc2)nnc1SCC(=O)NC1CC1	?	18	?	-3	-4%	1%
Cc1ccc(N(C(=O)c2ccc3c(c2)OCO3)C2C=CS(=O)(=O)C2)cc1C (stereo unspecified)	-5%	-30	-6%	2	1%	-4%
Cc1cc(-c2ccc(C(C)C)c(S(=O)(=O)N3CCC(C)CC3)c2)on1	12µM*	-4	?	1	·	·
CSc1ccccc1NC(=O)Nc1ccccc1	105%	91*	9%	25*	?	28%[14.3 µM]
CC[C@@H](C(=O)[C@@H](C)[C@@H](O)[C@H](C)CCc1ccc(C)c(O)c1C(=O)O)[C@H]1O[C@](CC)([C@H]2CC[C@](O)(CC)[C@H](C)O2)C[C@@H]1C	0.093µM*	9	?	5	·	·
Cc1ccsc1/C=N\NC(=O)CC(=O)NCc1ccccc1	12%	-16	25%	-2	-2%[46.1 µM]	-10%
CCc1ccc(NC2=CC(=O)CC(C)(C)C2)cc1	-4%	25	-2%	14	1%	22%
S=C(Nc1ccccc1Cl)N(CCCN1CCOCC1)Cc1ccco1	13%	-2	-98%	1	0%	-8%
O=C(CCc1nc2ccccc2c(=O)[nH]1)NNC(=O)c1ccc(F)cc1	10%	·	-16%	·	·	·
